Measurements as given in PubChem BioAssay AID602364 (National Center for Advancing Translational Sciences (NCATS), 2012).
Results filed as inconclusive are left out. The source made the active and inactive calls. The call rests on the fitted dose curve; in most records, active means well fitted inhibition curve with a large enough effect; inconclusive means small, poorly fitted or top-dose-only effect; inactive means flat fitted curve, though single readings scatter.

The molecules below were run against Luciferin 4-monooxygenase (Photinus pyralis) (UniProt P08659) (assay: FLuc inhibitory activity for the follow-up compounds in a biochemical assay with 1mM ATP). Conditions: purified P. pyralis luciferase, luminescence; series mostly up to 57.5 µM.
Luciferin 4-monooxygenase (Photinus pyralis), sequence (P08659 whole entry, looked up): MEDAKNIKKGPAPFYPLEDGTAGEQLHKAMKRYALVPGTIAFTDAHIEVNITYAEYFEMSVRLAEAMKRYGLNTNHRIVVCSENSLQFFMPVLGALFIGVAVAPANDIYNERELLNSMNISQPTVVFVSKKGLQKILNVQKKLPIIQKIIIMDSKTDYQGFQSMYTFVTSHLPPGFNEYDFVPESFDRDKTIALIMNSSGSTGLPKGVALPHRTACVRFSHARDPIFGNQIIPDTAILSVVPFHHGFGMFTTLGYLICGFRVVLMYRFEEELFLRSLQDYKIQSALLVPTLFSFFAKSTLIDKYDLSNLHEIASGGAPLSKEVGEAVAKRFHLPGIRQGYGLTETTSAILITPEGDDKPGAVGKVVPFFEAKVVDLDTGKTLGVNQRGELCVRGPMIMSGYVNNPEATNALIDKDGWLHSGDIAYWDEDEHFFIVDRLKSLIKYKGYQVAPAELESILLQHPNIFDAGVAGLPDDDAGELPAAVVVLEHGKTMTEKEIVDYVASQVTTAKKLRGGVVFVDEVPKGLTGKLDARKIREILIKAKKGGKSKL
Excerpt: NCGC Assay Overview: Firefly (Photinus pyralis) luciferase is one of the most commonly used transcriptional reporters. It is considered one of the more dynamically responsive reporters - that is, responsive to changes in reporter transcription - as it requires no post-translational modifications and is enzymatically active directly after protein synthesis (Wood, 1998). With no endogenous expression in mammalian cells and without the requirement of external excitation, it offers very little background signal, thus generally providing excellent signal to background for most assays. Previous profiling work to determine the prevalence of compounds that affect FLuc enzymatic activity (PubChem AID 411) identified that ~3% of the MLSMR library (then at ~72K) inhibited FLuc. […] Of the compounds identified in this profile that inhibited FLuc, 151 compounds were selected for further analysis, in an effort to better understand their mode of inhibiting FLuc. The assay described here was to determine the activity of the compounds in a FLuc assay that contained a KM concentration of D-luciferin and a high concentration (1mM) of ATP.
NCGC Assay Protocol Summary: Reagents: 50mM Tris acetate, pH 7.5; 10mM Mg acetate; 10uM D-luciferin (Sigma #L9504); 1mM ATP; 0.01% Tween-20; 0.05% BSA; 10nM P. pyralis luciferase (Sigma #L9506) Control compounds used were two known firefly luciferase inhibitors (3-(5-(3-chlorophenyl)-1,2,4-oxadiazol-3-yl)benzoic acid and 5-(2-fluorophenyl)-3-phenyl-1,2,4-oxadiazole), and DMSO. Three microliters containing firefly luciferase substrates in buffer (final concentrations: 50mM Tris acetate, pH 7.5, 10mM Mg acetate, 0.01% Tween-20, 0.05% BSA, 10uM D-luciferin, 1mM ATP) are dispensed into each well of a Greiner white, solid-bottom 1536-well format plate using a flying reagent dispenser (FRD). These assay plates were then treated with 23nL of compound or DMSO using a Kalypsys pin tool, which allows for delivery of a 12-point intraplate titration of each compound to the assay plate (quantitative HTS), with a final compound concentrations ranging from approximately ~60uM to 0.3nM. One microliter of firefly luciferase in […] Tris-acetate buffer was then delivered by FRD to each well for a final enzyme concentration of 10nM. Luciferase activity was then measured using a ViewLux CCD imager (PerkinElmer), with an average exposure time of 2-30 seconds (2X binning, medium/high gain).

SMILES	Potency
COc1ccc2nc(NC(=O)CCc3nc(-c4ccccc4F)no3)sc2c1	inactive
CC(C)(C)C(=O)Nc1ccc(-c2nc3ccccc3s2)cc1	0.0259 µM (active)
Nc1ccc2nc(-c3ccccc3)sc2c1	0.0366 µM (active)
O=C(Nc1cccc(-c2nc3ccccc3s2)c1)c1cc(-n2cnnc2)ccc1Cl	9.19 µM (active)
Nc1cccc(-c2nc3ccc(N)cc3s2)c1	0.116 µM (active)
CC(C)CC(=O)Nc1cccc(C(=O)Nc2ccccc2C(=O)O)c1	18.3 µM (active)
C/C(=N\NC(=O)c1ccccc1NC(=O)c1ccc(Cl)cc1)c1ccncc1	0.146 µM (active)
COc1ccc(C(=O)Nc2ccccc2-c2nc3ccccc3s2)c(OC)c1	inactive
Cc1ccc(S(=O)(=O)N2CCOCC2)cc1C(=O)Nc1ccccc1C(=O)O	inactive
O=C(Cc1ccccc1)Nc1ccccc1C(=O)Nc1ccc(C(=O)O)cc1	inactive
O=C(Nc1ccccc1C(=O)O)c1ccc(NC(=O)C2CCCCC2)cc1	32.6 µM (active)
Cc1ccc(C(=O)O/N=C(\N)c2ccccn2)cc1	0.0073 µM (active)
O=C(O)c1cccc(NC(=O)c2cccc(S(=O)(=O)N3CCCCC3)c2)c1	2.31 µM (active)
Cc1ccc(C(=O)Nc2cccc(C(=O)O)c2)cc1S(=O)(=O)N1CCCC1	0.461 µM (active)
Cc1ccc(C(=O)Nc2ccc(C(=O)O)cc2)cc1S(=O)(=O)NCc1ccccc1	inactive
COc1ccc(CC(=O)Nc2ccc(-c3nc4ccccc4s3)c(C)c2)cc1	18.3 µM (active)
Cc1ccc(NS(=O)(=O)c2ccc(Cl)c(C(=O)Nc3cccc(C(=O)O)c3)c2)cc1	inactive
CCOc1ccc(C(=O)Nc2cccc(C(=O)O)c2)cc1Cl	0.58 µM (active)
COc1ccc2nc(NC(=O)c3ccc([N+](=O)[O-])o3)sc2c1	3.26 µM (active)
COc1ccc2nc(NC(=O)c3cnccn3)sc2c1	0.517 µM (active)

SMILES	Potency
COc1cc(OC)cc(-c2nc3ccccc3s2)c1	4.11 µM (active)
CCOc1ccc2nc(NC(=O)c3cc([N+](=O)[O-])ccc3N3CCOCC3)sc2c1	inactive
CCOc1ccc2nc(NC(=O)c3ccoc3C)sc2c1	0.13 µM (active)
COc1ccc2nc(NC(=O)C3CCN(S(=O)(=O)c4cccnc4)CC3)sc2c1	inactive
O=C(Nc1ccccc1-c1nc2ccccc2s1)c1cccnc1	36.6 µM (active)
Cc1c(NS(C)(=O)=O)cccc1-c1nc2ccccc2s1	10.3 µM (active)
CC(C)c1ccc(C(=O)Nc2ccc(-c3nc4ccccc4s3)c(Cl)c2)cc1	inactive
COc1ccc2nc(NC(=O)c3ccc(S(=O)(=O)N4CCCC(C)C4)cc3)sc2c1 (stereo not given)	inactive
CCOc1ccc2nc(NC(=O)Cc3cccs3)sc2c1	3.66 µM (active)
O=C(Nc1ccccc1C(=O)O)c1cccc(NC(=O)c2ccccc2Br)c1	36.6 µM (active)
c1ccc2sc(-c3ccc4c(c3)OCO4)nc2c1	0.0919 µM (active)
O=C(O)c1cccc(NC(=O)c2cccc(NC(=O)C3CCCO3)c2)c1 (stereo not given)	4.11 µM (active)
COc1ccc(-c2nc3ccccc3s2)cc1NC(=O)c1ccc(F)cc1	inactive
Nc1ccc(-c2nc3ccc(N)cc3s2)cc1	0.103 µM (active)
O=C(Nc1ccccc1C(=O)O)c1cc(S(=O)(=O)Nc2ccccc2)ccc1Cl	inactive
Cc1ccc(C(=O)Nc2cccc(C(=O)O)c2)cc1S(=O)(=O)N1CCCCC1	0.291 µM (active)
COc1cc(OC)cc(C(=O)Nc2ccccc2-c2nc3ccccc3s2)c1	inactive
Cc1ccc(C(=O)Nc2ccccc2C(=O)O)cc1S(=O)(=O)N1CCCCCC1	1.83 µM (active)
NC(=O)Cc1ccc2sc(-c3ccccc3)nc2c1	1.16 µM (active)
COc1ccc(-c2nc3ccccc3s2)cc1O	0.0259 µM (active)
